Screens (PubChem BioAssay)
TDP1 inh = TDP1 (human) enzyme inhibition | Potency, µM (top dose mostly 130 µM), for the others: at the highest dose activity change, negative = inhibition, hits mostly inhibitors | 0.28% of 350,000 active | Q9NUW8 | recombinant TDP1, AlphaScreen DNA substrate cleavage; further: nearly all actives have a fitted effect of over 40% in size
Target sequence (Q9NUW8 whole entry, looked up): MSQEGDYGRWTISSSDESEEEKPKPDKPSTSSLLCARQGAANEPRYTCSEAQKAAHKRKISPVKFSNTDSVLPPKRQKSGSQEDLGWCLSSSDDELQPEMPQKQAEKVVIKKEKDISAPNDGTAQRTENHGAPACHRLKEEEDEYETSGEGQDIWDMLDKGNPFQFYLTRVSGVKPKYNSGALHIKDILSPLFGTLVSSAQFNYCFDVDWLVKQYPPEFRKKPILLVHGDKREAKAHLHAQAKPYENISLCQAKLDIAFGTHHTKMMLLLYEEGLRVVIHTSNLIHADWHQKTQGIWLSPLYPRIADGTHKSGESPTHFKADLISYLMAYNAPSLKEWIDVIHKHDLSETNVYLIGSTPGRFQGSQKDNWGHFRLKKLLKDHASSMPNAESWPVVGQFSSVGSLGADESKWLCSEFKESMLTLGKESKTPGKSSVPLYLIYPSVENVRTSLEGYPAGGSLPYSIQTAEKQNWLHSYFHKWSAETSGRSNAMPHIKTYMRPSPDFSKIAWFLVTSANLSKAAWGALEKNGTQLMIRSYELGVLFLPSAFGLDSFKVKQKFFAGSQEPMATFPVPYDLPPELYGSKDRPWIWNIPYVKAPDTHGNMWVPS
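Recombinant E. coli-expressed Tdp1 (1 nM) preincubated with compound 15 min at RT, then 5'-biotin/3'-phosphotyrosine-FITC DNA substrate (15 nM) added for 5 min. AlphaScreen beads (10 ug/ml) added, 10 min RT; tyrosine-FITC cleavage read as signal loss.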
RORg inh = ROR gamma (mouse) transcription inhibition; P51450; Drosophila S2 Gal4-RORgamma UAS-luciferase reporter, 20 h; Potency, µM (top dose mostly 53.6 µM), for the others: at the top dose activity change, negative = inhibition, actives largely listed as inhibitors; 5.4% of 310,000 active; AID 2551; further: nearly all actives have a fitted effect of over 60% in size
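Luminescence from a UAS-regulated Photinus luciferase reporter in stably transfected Drosophila Schneider cells is measured; decreased signal marks ROR gamma inhibition. Fusion expression is induced by 700 uM copper sulfate for 20 hr.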
DT40 TDP1 no CPT = qHTS for Inhibitors of human tyrosyl-DNA phosphodiesterase 1 (TDP1): qHTS in cells in absence of CPT; DT40 Tdp1-/- hTDP1 cells, no CPT, ATP luminescence, 48 h; Potency, µM (highest dose often 46.2 µM), for inactives: at the highest dose activity change, negative = growth inhibition, actives largely listed as inhibitors; 15% of 420,000 active; AID 686978, 2013; further: nearly all actives have a fitted effect of over 55% in size
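Compound effects on proliferation are scored in DT40 Tdp1-/-;hTDP1 cells in the absence of CPT. ATP levels (CellTiter-Glo luminescence) are recorded after a ≥48 hr, 37 °C incubation.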
TDP1 cell CPT = growth inhibition of DT40 Tdp1-/-;hTDP1 cells with camptothecin (screen for TDP1 inhibitors) | chicken DT40 Tdp1-/-;hTDP1 cells + 20 nM CPT, ATP luminescence, 48 h | Potency, µM (highest dose often 46.2 µM), for inactives: at the highest dose activity change, negative = growth inhibition, actives largely listed as inhibitors | 12% of 420,000 active | AID 686979; further: nearly all actives have a fitted effect of over 55% in size
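Chicken DT40 Tdp1-/- cells stably complemented with human TDP1 were seeded at 400 cells/well in medium containing 20 nM camptothecin, exposed to pin-transferred compounds, and grown at 37 °C for at least 48 hr. Viability was read as ATP luminescence.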
VP16 counter = inhibits Gal4-VP16 luciferase reporter, ROR gamma counter-screen; 3.5% of 310,000 active; Drosophila S2 Gal4-VP16 UAS-luciferase, luminescence, 20 h; Potency, µM (series often up to 53.6 µM), for the others: at the top dose activity, negative = inhibition, usual class: inhibitors; AID 2546;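 further: Gal4-VP16 expression switched on by copper sulfate through the metallothionein promoter; nearly all actives have a fitted effect of over 50% in size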
An asterisk follows results filed as active; ? = inconclusive; / = no result given; [ ] = remark or other dose. A selection: hits, their analogues and other compounds. The true share with any hit is near 19%. The call rests on the fitted dose curve; in most records, active means well fitted curve in the direction sought with a large enough effect; inconclusive means small, poorly fitted or top-dose-only effect, or another doubt; inactive means no such curve, though single readings can be large; an effect the other way counts as inactive or inconclusive. On the % scale 0 is the no-effect control and ±100 the full control effect; potency means the concentration at half of the fitted maximal effect.

SMILES	TDP1 inh	RORg inh	DT40 TDP1 no CPT	TDP1 cell CPT	VP16 counter
NC1=NC[C@H](Cc2ccc(O)cc2)N1CC1CCCCC1	4%	-24%	15µM*	?	3%
Cc1ccccc1NC(=O)c1c2c(nc3ccccc13)C(=O)N(C1CCCCC1)C2	6%	/	21µM*	?	/
Cc1nn(C)c(Cl)c1NC(=O)OCc1ccc(Cl)cc1Cl	6%	?	13µM*	15µM*	8.9µM*
CCCCNC(=O)C1(C)CCCCCN1Cc1cc2ccccc2o1 (centres undefined)	/	/	?	18µM*	/
CCOC(=O)[C@]12CCCC=C1N(CCC1=CCCCC1)C(=O)[C@H](CC(=O)NCc1cccs1)C2	/	/	21µM*	?	/
CC1CC(C)CN(CCCNC(=O)CCC(=O)N2CCOc3ccccc32)C1 (centres undefined)	/	-23%	5%	14%	2%
Cc1cc(Nc2ccc(C)c(F)c2)n2ncnc2n1	4%	-34%	-11%	-3%	-4%
Fc1ccccc1OCCn1c(=S)[nH]c2ccccc21	?	5.6µM*	-15%	12%	4.5µM*
Cc1ccc(C)c(NC(=S)N2CCN(S(=O)(=O)c3ccccc3)CC2)c1	6%[56.1 µM]	-110%	6%	7%	?
CCNC(=O)c1c(NC(=O)Cc2coc3ccc(CC)cc23)sc2c1CCCC2	4%	/	-7%	-18%	/
CSc1ccccc1C(=O)Nc1ccc2c(c1)OCO2	1%	23%	-3%	12%	?
O=C(C=Cc1ccccc1)Nc1ccccc1	/	/	-25%	-29%	/
O=[N+]([O-])c1cc(S(=O)(=O)N2CCCC2)ccc1OCCOc1ccccc1	0%	/	?	?	/
Cc1cccc(Cn2c(CNC(=O)c3ccccc3)nc3ccccc32)c1	-2%	/	?	-23%	/
O=C(CCCOc1ccc(Cl)cc1Cl)NCCCO	-5%	8%	7%	4%	9%
Cc1ccn2c(Nc3ccc4c(c3)OCO4)c(-c3ccc(C)o3)nc2c1	13%	/	?	15µM*	/
COC(=O)c1ccc(/C=N\NC(=O)c2c(C)nc3ccc(Cl)cn23)cc1	/	-2%	10µM*	?	-17%
COc1ccc(-n2nnnc2C(c2cccs2)N2CCN(C/C=C/c3ccccc3)CC2)cc1 (centres undefined)	/	/	16µM*	16µM*	/
O=c1[nH]c2ccc(Cl)cc2c(-c2ccccc2)c1SC(=S)N1CCOCC1	7%	1µM*	?	?	4.5µM*
CNC(=O)c1c(NC(=O)c2ccc(S(=O)(=O)N3CCCC(C)C3)cc2)sc2c1CCC2 (centres undefined)	1%	/	18µM*	21µM*	/
O=C1NC(Cc2ccccc2)c2nc3ccc(F)cc3c(=O)n2-c2cc3ccccc3cc21 (centres undefined)	/	/	5.2µM*	5.2µM*	/
O=C(CSc1nc(Nc2ccccc2)nc(N2CCOCC2)n1)Nc1cccc([N+](=O)[O-])c1	8%	?	?	?	0%
Cc1cc(N/N=C/c2ccccc2)nc(N2CCOCC2)n1	/	38%	-5%	1%	-13%
O=C(Nc1ccccc1N1CCOCC1)c1ccccc1[N+](=O)[O-]	-2%	21%	-25%	-18%	-16%
COC(=O)c1scc(-c2ccccc2)c1S(=O)(=O)Nc1ccc(C)c(Cl)c1	5%	/	?	?	/
SMILES	TDP1 inh	RORg inh	DT40 TDP1 no CPT	TDP1 cell CPT	VP16 counter
Cc1ccc(C(c2nnnn2C(C)(C)C)N(Cc2ccco2)Cc2cccs2)cc1 (centres undefined)	5%	10µM*	?	?	7.1µM*
Cc1ccc(CNC(=S)N2CCOCC2)cc1	0%	-17%	-6%	-8%	-10%
COc1cccc(/C=C/C(=O)OCC(=O)Nc2cccc(S(=O)(=O)N(C)C)c2)c1	3%	-1%	-18%	-5%	-3%[10 µM]
Nc1ccc(C(=O)N/N=C/c2ccc(N3CCOCC3)s2)cc1	1%	/	-30%	-2%	/
O=C(NCc1cccc(F)c1)c1cccc(NC(=O)c2nsc3ccccc23)c1	5%	/	23µM*	23µM*	/
COc1ccc2c(CNCc3cccs3)c(C(=O)O)n(Cc3ccc(F)cc3Cl)c2c1	5%	/	1.5µM*	7.3µM*	/
O=C(CSc1nc2c([nH]c3ccccc32)c(=O)n1-c1ccccc1)Nc1ccc2c(c1)OCCO2	9%	/	?	?	/
Cc1ccccc1NC(=O)c1cccc(NC(=O)c2c(C(=O)O)cccc2[N+](=O)[O-])c1	/	/	-10%	14%	/
O=C(NCCc1ccccc1)Nc1nnc([C@@H]2C[C@H](O)[C@@H](CO)O2)s1	/	/	-2%	4%	/
CCn1cnc2cc(NS(=O)(=O)c3ccc(C)cc3)ccc21	-7%	37%	?	?	3%
Cc1cc(C)c(C(=O)COC(=O)c2cccc(S(=O)(=O)NCc3ccccc3)c2)cc1C	0%	37%	16µM*	?	?
Nc1cc(C(F)(F)F)ccc1S(=O)(=O)Nc1cccc2c1NCCC2	4%	/	/	/	/
O=C(Cn1[nH]c(=O)c2ccccc2c1=O)N1CC=C(c2ccccc2)CC1	4%	-2%	16µM*	11µM*	-8%
COc1ccc(C2CC(c3ccc4ccccc4c3OC(C)=O)=NN2C(=O)/C=C/c2ccccc2)cc1 (centres undefined)	3%	-4%	?	?	-2%
COc1cccc(/C=N/Nc2nn3cnnc3c3ccccc23)c1O	4%	1.4µM*	1.2µM*	2.6µM*	2.8µM*
Cn1cnc([N+](=O)[O-])c1S(=O)(=O)Oc1cccc2ccccc12	/	/	1µM*	1.3µM*	/
COc1cccc(NC(=O)CNC(C)CCC(C)C)c1 (centres undefined)	0%	13%	?	?	1%
COCCn1nnnc1C(c1cccs1)N1CCN(c2cc(C)ccc2C)CC1 (centres undefined)	7%	?	?	?	?
CC(=O)Nc1ccc(Nc2nc3ccccc3nc2NS(=O)(=O)c2ccc(Cl)c([N+](=O)[O-])c2)cc1	/	/	5.8µM*	7.3µM*	/
CCOc1ccc(CCNC(=O)c2ccc(C)c(-n3c(C)nc4cccnc43)c2)cc1OCC	0%	/	?	?	/
Cc1cc(OCC(=O)N(C(C)C)C(C)C)cc(C)c1Br	0%	9%	?	?	-26%
O=C(c1cc2cc([N+](=O)[O-])ccc2oc1=O)N1CCOCC1	/	5µM*	-14%	-1%	?
Cc1ccc(NC(=S)N2CCc3[nH]c4ccccc4c3C2)cc1	10%	6.3µM*	?	-26%	-8%
C/C(CC(=O)NC(C)(C)C)=N\NC(=O)c1ccccc1N	1%	?	-21%	-22%	-2%
